According to PubChem BioAssay (EPA / NIEHS):
Records with an inconclusive call do not appear. Active and inactive are the calls of the source. The calls were made as follows, unless noted: active = hit-call score of the fitted dose curve at least 0.9, where 1 is the maximum; inconclusive = response in the unintended direction; inactive = score below 0.9.

Key:
PGR (gene 5241) [1] = molecular target: PGR (gene 5241) (UniProt P06401); assay: TOX21_PR_BLA_Followup_Agonist_ratio: Tox21 HEK293 Progesterone Receptor (PR) Agonism Beta-lactamase Follow-Up Assay, Ratio (AID 2283933)
Procedure, shortened: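 Cells were seeded and held 6 hr before compound addition, exposed for 16 hr at 37C, then given FRET substrate for 2 hr at room temperature. Agonism was scored from the blue/green substrate cleavage ratio against DMSO controls.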

PGR (gene 5241) [2] = molecular target: PGR (gene 5241) (UniProt P06401); assay: TOX21_PR_BLA_Followup_Antagonist_ratio: Tox21 HEK293 Progesterone Receptor (PR) Antagonism Beta-lactamase Follow-Up Assay, Ratio (AID 2283934);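 also: PR-UAS-bla HEK293T cells stimulated with 1 nM R5020 agonist for 16 hr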
Procedure, shortened: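 Cells are plated, rested 6 hr, then dosed with test compound in DMSO and challenged with 1 nM promegestone. After 16 hr incubation, substrate loading for 2 h at room temperature precedes fluorescence reading; viability is measured in the same wells.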

[3] = TOX21_PR_BLA_Followup_Agonist_viability: Viability Assessment in the Tox21 HEK293 Progesterone Receptor (PR) Agonism Beta-lactamase Follow-Up Assay (AID 2283935);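 also: signal loss means lower viability so actives are cytotoxic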
Procedure, shortened: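 Cells were plated in medium with 2% charcoal-stripped FBS and rested 6 hr. Compounds in DMSO were then added for 16 hr at 37C, followed by the FRET substrate step and CellTiter-Glo luminescence after 30 min.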

[4] = TOX21_PR_BLA_Followup_Antagonist_viability: Viability Assessment in the Tox21 HEK293 Progesterone Receptor (PR) Antagonism Beta-lactamase Follow-Up Assay (AID 2283936);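 also: cells exposed to compound with R5020 agonist for 16 h; hits lower the luminescence signal meaning cytotoxicity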
Procedure, shortened: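 PR-UAS-bla HEK293T cells in medium with 2% charcoal-stripped FBS were treated with compounds plus R5020 for 16 hr at 37C. After the beta-lactamase read, CellTiter-Glo was added to the same wells and luminescence read after 30 min at room temperature.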

PGR (gene 5241) [5] = molecular target: PGR (gene 5241) (UniProt P06401); assay: TOX21_PR_LUC_Followup_Agonist: Tox21 HEK293 Progesterone Receptor (PR) Agonism Luciferase Follow-Up Assay (AID 2283937; active = hit-call score of the fitted dose curve at least 0.9, where 1 is the maximum; inactive = score below 0.9)
Procedure, shortened: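 Seed HEK293-PR-A-luc cells, wait 5 h, add compounds in DMSO, incubate 16 h at 37C, add ONE-Glo, read luminescence after 30 min. Activity is increase over DMSO controls; run with a viability counter-screen.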

PGR (gene 5241) [6] = molecular target: PGR (gene 5241) (UniProt P06401); assay: TOX21_PR_LUC_Followup_Antagonist: Tox21 HEK293 Progesterone Receptor (PR) Antagonism Luciferase Follow-Up Assay (AID 2283938);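 also: curve fitted upward as signal gain over DMSO baseline despite antagonist label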
Procedure, shortened: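 A follow-up to the PR bla screen using HEK293-PR-A-luc cells, multiplexed with cell viability to flag cytotoxicity. Reporter luminescence after 16 h compound exposure was analysed relative to DMSO.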

[7] = TOX21_PR_LUC_Followup_Agonist_viability: Viability Assessment in the Tox21 HEK293 Progesterone Receptor (PR) Agonism Luciferase Follow-Up Assay (AID 2283941);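 also: loss of signal means cytotoxicity so actives lower viability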
Procedure, shortened: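 Multiplexed viability endpoint of the PR agonist luciferase follow-up: HEK293-PR-A-luc cells treated 16 h at 37C, with viability scored as decrease in CellTiter-Glo ATP signal.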

[8] = molecular target: T1, Thyroid hormone receptor alpha (Rattus norvegicus) + Thyroid hormone receptor beta (Rattus norvegicus) (UniProt P18113+P63059); assay: TOX21_TR_LUC_GH3_Antagonist_Followup: Tox21 GH3 Thyroid Hormone Receptor Antagonism Luciferase Follow-Up Assay (AID 2283942)
Procedure, shortened: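 Loss of T3-driven (1.0 nM final) reporter activity in GH3 cells was read by ONE-Glo luminescence after 24 h incubation at 37C; 15-point compound series spanned 92 uM to 5nM final, 1,500 cells/well.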

[9] = TOX21_TRB_BLA_Antagonist_Followup_viability: Viability Assessment in the Tox21 Thyroid Hormone Receptor beta Antagonism Beta-lactamase (BLA) Follow-Up Assay (AID 2283961)
Procedure, shortened: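 Cytotoxicity is measured in parallel with the antagonist-mode TRβ beta-lactamase screen, using ATP-coupled luciferase luminescence. Engineered HEK293T cells are treated for 18 h with 11-point compound series in triplicate.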

[10] = molecular target: Retinoic acid receptor RXR-alpha (Homo sapiens) (UniProt P19793); assay: TOX21_TR_RXR_BLA_Antagonist_Followup_ratio: Tox21 Thyroid Hormone Receptor beta Retinoid X Receptor alpha (RXRa) Antagonism Beta-lactamase (BLA) Follow-Up Assay, Ratio (AID 2283972)
Procedure, shortened: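 Antagonist mode used GAL4 UAS-driven beta-lactamase in HEK293T cells expressing RXRa, treated for 16 h with compound concentration series. Activity was taken from the blue/green (460:530 nm) ratio of cleaved to uncleaved substrate.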

[11] = CEETOX_H295R_PROG_noMTC: CeeTox H295R High-throughput Steroidogenesis Assay for Progesterone (PROG), maximum tolerated concentration (MTC) filtered results only (AID 2283920; active = hit-call score of the fitted dose curve at least 0.9, where 1 is the maximum; inactive = score below 0.9); conditions: actives raise or lower the signal
Procedure, shortened: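 Progesterone secreted into medium was measured by HPLC-MS/MS after MTBE extraction, following 48 h chemical exposure (0.1% DMSO) of forskolin-prestimulated (10 uM, 48 h) H295R adrenal cells. Gain or loss fitted against DMSO; no MTC filtering.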

[12] = CEETOX_H295R_ESTRONE_noMTC: CeeTox H295R High-throughput Steroidogenesis Assay for Estrone, maximum tolerated concentration (MTC) filtered results only (AID 2283921; active = hit-call score of the fitted dose curve at least 0.9, where 1 is the maximum; inactive = score below 0.9); conditions: actives raise or lower the signal
Procedure, shortened: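 Estrone in spent medium, quantified by tandem MS following dansyl chloride derivatization, after 48 h chemical exposure (0.1% DMSO) of forskolin-prestimulated (10 uM, 48 h) H295R cells; concentrations not MTC-filtered, bidirectional fit against DMSO.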

[13] = TOX21_PR_LUC_Followup_Antagonist_viability: Viability Assessment in the Tox21 HEK293 Progesterone Receptor (PR) Antagonism Luciferase Follow-Up Assay (AID 2283940)
Procedure, shortened: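 HEK293-PR-A-luc, 3,000 cells/well; 5 h at 37C/0% CO2; compound pin transfer; 16 h incubation; CellTiter-Glo ATP luminescence, signal loss = cytotoxicity.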

THRA (gene 7067) = THRA (gene 7067) (UniProt P10827); assay: TOX21_TRA_COA_Agonist_Followup_ratio: Tox21 Thyroid Hormone Receptor alpha Agonism through Coactivator Recruitment Follow-Up Assay, Ratio (AID 2283948; active = hit-call score of the fitted dose curve at least 0.9, where 1 is the maximum; inactive = score below 0.9)
Procedure, shortened: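 First, compound was incubated with 2.5 nM GST-TRα LBD in 0.10% BSA. Next, 200 nM fluorescein-SRC-2 and 2 nM Tb-anti-GST antibody were added. Finally, the 520:495 nm ratio was normalized to DMSO and T3 controls.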

THRB (gene 7068) [14] = molecular target: THRB (gene 7068) (UniProt P10828); assay: TOX21_TRB_BLA_Agonist_Followup_ratio: Tox21 Thyroid Hormone Receptor beta Agonism Beta-lactamase (BLA) Follow-Up Assay, Ratio (AID 2283954)
Procedure, shortened: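 Agonist mode: compounds (11-point, triplicate) incubated 18 h with HEK293T cells carrying GAL4-DBD/human TRβ-LBD and UAS-β-lactamase. Blue/green (460/530 nm) FRET ratio read after 2 h CCF4-AM loading; CellTiter-Glo viability run in the same plates.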

THRB (gene 7068) [15] = molecular target: THRB (gene 7068) (UniProt P10828); assay: TOX21_TRB_COA_Agonist_Followup_ratio: Tox21 Thyroid Hormone Receptor beta Agonism through Coactivator Recruitment Follow-Up Assay, Ratio (AID 2283963; active = hit-call score of the fitted dose curve at least 0.9, where 1 is the maximum; inactive = score below 0.9)
Procedure, shortened: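 First, the GST-fused TRβ ligand-binding domain (5.0 nM) was incubated with test compound in 0.10% BSA. Next, fluorescein-tagged SRC-2 peptide (200 nM) and terbium anti-GST antibody (2 nM) were added. Finally, TR-FRET emission ratios were normalized against DMSO and T3 controls.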

[16] = molecular target: Retinoic acid receptor RXR-alpha (Homo sapiens) (UniProt P19793); assay: TOX21_TR_RXR_BLA_Agonist_Followup_ratio: Tox21 Thyroid Hormone Receptor beta Retinoid X Receptor alpha (RXRa) Agonism Beta-lactamase (BLA) Follow-Up Assay, Ratio (AID 2283968)
Procedure, shortened: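 Cells were first allowed to attach for 5 h, after which compounds in DMSO were pinned at 11 concentrations and incubated 16 h at 37C. LiveBLAzer CCF4-AM substrate was then added for 2 h at room temperature before reading 460 and 530 nm fluorescence.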

[17] = CCTE_Harrill_HTTr_Viability_DMEM_6hr: (Pilot) CCTE's 6-hour Cell Viability Assessment for the High-Throughput Transcriptomics (HTTr) Platform, in MCF-7 cells cultured in DMEM + 10% fetal bovine serum, Harrill Lab (AID 2283973; active = hit-call score of the fitted dose curve at least 0.9, where 1 is the maximum; inactive = score below 0.9)
Procedure, shortened: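 Propidium iodide uptake imaged by high-content analysis after six hours of chemical treatment in an eight-concentration series. Cells: MCF-7 grown in DMEM with 10% fetal bovine serum; DMSO as baseline.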

[18] = molecular target: T1, Thyroid hormone receptor alpha (Rattus norvegicus) + Thyroid hormone receptor beta (Rattus norvegicus); assay: TOX21_TR_LUC_GH3_Agonist_Followup: Tox21 GH3 Thyroid Hormone Receptor Agonism Luciferase Follow-Up Assay (AID 2283939)
Procedure, shortened: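 Agonist-mode confirmatory run: 15 concentrations (5 nM to 92 uM final) on GH3 rat pituitary cells, 24 h at 37C/5% CO2, T3 as positive control. Luminescence read with ONE-Glo after 30 min.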

[19] = TOX21_TR_RXR_BLA_Agonist_Followup_viability: Viability Assessment in the Tox21 Thyroid Hormone Receptor beta Retinoid X Receptor alpha (RXRa) Agonism Beta-lactamase (BLA) Follow-Up Assay (AID 2283970)
Procedure, shortened: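 Viability counter-screen run alongside the RXRa bla follow-up: HEK293T reporter cells were treated for 16h at 37C in stripped-serum medium, then ATP was quantified by luciferase-coupled CellTiter-Glo. Decreased signal relative to DMSO marked cytotoxicity.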

Measured: AC50

Retinoic acid receptor RXR-alpha (Homo sapiens), sequence (P19793 whole entry, looked up, the tested form may be a part): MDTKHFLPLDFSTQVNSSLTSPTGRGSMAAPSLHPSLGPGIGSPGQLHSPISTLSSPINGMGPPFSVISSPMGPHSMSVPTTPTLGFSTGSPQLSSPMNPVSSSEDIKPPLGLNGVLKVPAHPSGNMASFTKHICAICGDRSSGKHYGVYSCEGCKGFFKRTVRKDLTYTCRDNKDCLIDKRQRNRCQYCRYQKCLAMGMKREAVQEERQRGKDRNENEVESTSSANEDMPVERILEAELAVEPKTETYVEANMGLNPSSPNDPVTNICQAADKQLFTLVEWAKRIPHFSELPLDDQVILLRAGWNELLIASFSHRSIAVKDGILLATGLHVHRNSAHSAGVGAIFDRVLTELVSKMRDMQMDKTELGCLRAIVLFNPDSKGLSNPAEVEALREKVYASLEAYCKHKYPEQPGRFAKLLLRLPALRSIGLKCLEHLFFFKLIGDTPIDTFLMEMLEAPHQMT
THRB (gene 7068), sequence (P10828 whole entry, looked up, the tested form may be a part): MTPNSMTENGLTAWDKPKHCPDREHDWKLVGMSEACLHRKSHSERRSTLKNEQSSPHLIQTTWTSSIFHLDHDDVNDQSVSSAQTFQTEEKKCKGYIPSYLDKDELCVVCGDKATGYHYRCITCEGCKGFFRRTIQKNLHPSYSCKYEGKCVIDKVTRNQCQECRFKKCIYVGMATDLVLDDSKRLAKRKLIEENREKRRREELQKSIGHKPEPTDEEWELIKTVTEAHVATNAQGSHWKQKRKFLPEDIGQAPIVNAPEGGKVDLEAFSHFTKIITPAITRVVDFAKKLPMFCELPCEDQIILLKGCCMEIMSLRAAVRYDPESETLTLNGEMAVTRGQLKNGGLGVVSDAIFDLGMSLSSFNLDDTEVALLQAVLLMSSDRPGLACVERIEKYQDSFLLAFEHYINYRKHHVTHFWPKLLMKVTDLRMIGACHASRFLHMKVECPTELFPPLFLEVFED
PGR (gene 5241), sequence (P06401 whole entry, looked up): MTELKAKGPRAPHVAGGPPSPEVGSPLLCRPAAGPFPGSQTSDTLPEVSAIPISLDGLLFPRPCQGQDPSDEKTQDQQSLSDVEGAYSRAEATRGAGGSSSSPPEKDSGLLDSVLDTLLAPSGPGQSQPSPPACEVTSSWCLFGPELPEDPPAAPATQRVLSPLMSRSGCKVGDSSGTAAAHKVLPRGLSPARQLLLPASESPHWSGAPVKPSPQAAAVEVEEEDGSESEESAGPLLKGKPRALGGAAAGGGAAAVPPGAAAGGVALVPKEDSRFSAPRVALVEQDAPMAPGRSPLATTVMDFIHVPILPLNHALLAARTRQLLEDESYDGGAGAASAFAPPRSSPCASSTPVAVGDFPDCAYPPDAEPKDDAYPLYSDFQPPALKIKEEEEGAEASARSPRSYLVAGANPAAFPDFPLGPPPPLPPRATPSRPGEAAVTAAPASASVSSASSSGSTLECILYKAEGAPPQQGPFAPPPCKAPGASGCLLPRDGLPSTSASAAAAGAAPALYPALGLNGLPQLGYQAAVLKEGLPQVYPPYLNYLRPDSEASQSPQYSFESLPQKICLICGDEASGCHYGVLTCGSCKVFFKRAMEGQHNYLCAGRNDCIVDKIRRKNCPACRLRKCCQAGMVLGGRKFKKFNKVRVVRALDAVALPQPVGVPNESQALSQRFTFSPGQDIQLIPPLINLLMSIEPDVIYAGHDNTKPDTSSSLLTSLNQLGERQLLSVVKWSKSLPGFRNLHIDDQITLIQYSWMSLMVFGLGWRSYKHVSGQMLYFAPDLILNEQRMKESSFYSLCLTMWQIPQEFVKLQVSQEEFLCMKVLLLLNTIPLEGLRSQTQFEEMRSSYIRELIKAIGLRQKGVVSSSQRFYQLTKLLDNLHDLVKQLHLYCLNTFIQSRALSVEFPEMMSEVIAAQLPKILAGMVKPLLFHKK
THRA (gene 7067), sequence (P10827 whole entry, looked up, the tested form may be a part): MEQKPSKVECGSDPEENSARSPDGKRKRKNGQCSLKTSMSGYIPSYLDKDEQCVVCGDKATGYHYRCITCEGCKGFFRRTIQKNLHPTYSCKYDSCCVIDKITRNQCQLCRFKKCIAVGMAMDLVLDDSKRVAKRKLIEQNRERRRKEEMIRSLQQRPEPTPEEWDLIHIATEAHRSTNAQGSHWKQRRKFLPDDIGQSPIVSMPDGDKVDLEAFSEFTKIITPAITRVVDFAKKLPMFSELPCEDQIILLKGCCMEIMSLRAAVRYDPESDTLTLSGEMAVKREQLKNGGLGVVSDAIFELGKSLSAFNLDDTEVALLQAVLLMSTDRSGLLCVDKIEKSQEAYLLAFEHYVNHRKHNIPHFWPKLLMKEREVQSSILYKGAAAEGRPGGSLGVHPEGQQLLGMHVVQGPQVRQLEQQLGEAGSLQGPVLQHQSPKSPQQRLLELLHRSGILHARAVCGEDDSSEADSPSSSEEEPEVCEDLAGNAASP
T1 sequence (P63059 whole entry, looked up): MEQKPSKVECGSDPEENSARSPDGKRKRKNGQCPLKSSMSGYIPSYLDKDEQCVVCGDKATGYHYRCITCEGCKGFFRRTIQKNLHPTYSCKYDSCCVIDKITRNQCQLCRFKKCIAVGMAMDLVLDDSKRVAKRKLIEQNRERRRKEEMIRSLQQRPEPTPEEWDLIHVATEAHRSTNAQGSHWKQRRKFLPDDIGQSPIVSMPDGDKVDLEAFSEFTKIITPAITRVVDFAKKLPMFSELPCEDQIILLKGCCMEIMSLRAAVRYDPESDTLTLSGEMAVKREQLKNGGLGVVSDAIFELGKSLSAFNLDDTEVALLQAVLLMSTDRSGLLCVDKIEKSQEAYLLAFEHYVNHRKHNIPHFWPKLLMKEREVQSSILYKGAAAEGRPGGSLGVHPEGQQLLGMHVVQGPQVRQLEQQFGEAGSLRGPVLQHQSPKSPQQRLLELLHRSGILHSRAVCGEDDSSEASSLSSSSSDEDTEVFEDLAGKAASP
T1 sequence (P18113 whole entry, looked up): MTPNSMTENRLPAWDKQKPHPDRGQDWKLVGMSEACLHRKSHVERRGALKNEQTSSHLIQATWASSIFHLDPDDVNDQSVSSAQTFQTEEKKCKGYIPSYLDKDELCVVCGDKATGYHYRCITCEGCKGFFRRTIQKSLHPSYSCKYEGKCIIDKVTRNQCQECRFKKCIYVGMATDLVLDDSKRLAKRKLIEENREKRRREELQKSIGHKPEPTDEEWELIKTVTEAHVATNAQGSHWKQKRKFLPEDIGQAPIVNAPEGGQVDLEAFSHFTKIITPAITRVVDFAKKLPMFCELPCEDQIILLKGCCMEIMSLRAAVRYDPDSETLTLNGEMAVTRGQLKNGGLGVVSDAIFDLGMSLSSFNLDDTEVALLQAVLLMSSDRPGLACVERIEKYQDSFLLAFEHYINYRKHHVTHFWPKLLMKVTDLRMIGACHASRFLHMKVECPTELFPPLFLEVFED

CCOc1ccc2c(c1)C(C)=CC(C)(C)N2
inactive: PGR (gene 5241) [1] | PGR (gene 5241) [2] | [3] | [4] | PGR (gene 5241) [5] | PGR (gene 5241) [6] | [7]

Nc1nc(N)c2nc(CNc3ccc(C(=O)N[C@@H](CCC(=O)O)C(=O)O)cc3)cnc2n1
inactive: [8] | [9] | [10]

Cc1oc(-c2ccccc2)nc1CCOc1cccc2c1ccn2CCC(=O)O
inactive: [12]
active: [11] 12.9 µM

Oc1ccc2ccccc2c1N=Nc1ccccc1
inactive: PGR (gene 5241) [2] | [3] | [4] | [13]

O=c1c(O)c(-c2ccc(O)c(O)c2)oc2cc(O)cc(O)c12
inactive: PGR (gene 5241) [2] | PGR (gene 5241) [6]

C=CCOC(=O)c1ccccc1C(=O)OCC=C
inactive: [11]

Cc1cc(NC(=O)C(=O)O)cc(C)c1Oc1ccc(O)c2c1CCC2
active: THRA (gene 7067) 0.00353 µM | THRB (gene 7068) [14] 0.0848 µM | THRB (gene 7068) [15] 0.00227 µM | [16] 21.6 µM

C[C@]12C=CC(=O)C=C1CC[C@@H]1[C@@H]2C(=O)C[C@@]2(C)[C@H]1CC[C@]2(O)C(=O)CO
inactive: PGR (gene 5241) [2] | [3] | PGR (gene 5241) [6] | [13] | [7]

Oc1ccc2c(c1)OC[C@@H](N1CCC(O)(c3ccc(F)cc3)CC1)[C@H]2O
inactive: PGR (gene 5241) [2] | [3] | [4] | PGR (gene 5241) [6] | [13] | [7]

CCc1c(C(=O)NN2CCCCC2)nn(-c2ccc(Cl)cc2Cl)c1-c1ccc(Br)cc1
inactive: PGR (gene 5241) [1] | [3] | [4] | PGR (gene 5241) [5] | PGR (gene 5241) [6] | [13]
active: PGR (gene 5241) [2] 25.5 µM

CCOC(=O)C(C)(C)Oc1ccc(Cl)cc1
inactive: [17]

CCCCCCCCCCC
inactive: [18] | THRA (gene 7067) | THRB (gene 7068) [14] | THRB (gene 7068) [15] | [16] | [19]
